Screening data as filed in PubChem.
NPC1 promoter act: activators of NPC1 promoter | 2.4% of 320,000 active | Huh7 NPC1 promoter luciferase reporter, 24 h | Potency, µM (doses to about 9.22 µM), without a hit: at the top dose activation, usual class: activators; note: % of control where 0% means no effect; nearly all actives have a fitted effect of over 60% in size
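Stably transfected Huh7 (NPC1 promoter→luciferase), 1500 cells/well in Opti-MEM + 10% FBS, 2 h settle, then compound 24 h at 37 °C. Luminescence after 10 min with Amplite reagent.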
SMN2 splice up: increases expression of the SMN2 splice variant. HEK293 SMN2-luciferase splicing reporter, luminescence, 30-36 h. Potency, µM (series often up to 46.1 µM), without a hit: top-dose activity change, positive = activation, hits mostly activators. 2.8% of 210,000 active. AID 1458; note: % of control where 0% means no effect; nearly all actives have a fitted effect of over 55% in size
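qHTS luciferase splicing reporter: luminescence rises when SMN2 exon 7 is included in transfected HEK293 cells. Compound exposure lasted 30-36 h at 37C, with 4.5 mM final sodium butyrate as control, followed by a ONE-Glo read.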
Rab9 promoter act: activators of Rab9 promoter; AID 485297; Huh7 Rab9 promoter-luciferase reporter, luminescence, 24 h; 2.8% of 320,000 active; Potency, µM (top dose mostly 9.22 µM), for the others: at the highest dose activation, negative = inhibition, most hits filed as activators; note: % of control where 0% means no effect; nearly all actives have a fitted effect of over 60% in size
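Luciferase signal after 10 min detection reagent at ambient indicates Rab9 promoter upregulation; stably transfected Huh7 cells were treated 24 h with compound in DMSO at 37 °C, 5% CO2.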
KinaseGlo FLuc: blocks Kinase-Glo luciferase, a counter-screen artifact. Q27757. Kinase-Glo luciferase, ATP luminescence, 8 min. Potency, µM (titrated, usually from 38.3 µM), for the others: top-dose activity change, negative = inhibition, usual class: inhibitors. 0.28% of 200,000 active; note: % is set by controls: 0 for no effect and ±100 for the full control effect; nearly all actives have a fitted effect of over 60% in size
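Luminescence was the read-out, taken after 8-minute incubation at ambient temperature. Luciferase turned over luciferin with 10 uM ATP in imidazole pH 7.2 buffer containing KCl, MgCl2, Tween 20 and BSA.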
FLuc modulator: firefly luciferase modulation, counter-screen for miR-21 project | AID 588342 | purified FLuc, Km substrates, luminescence inhibition | 6.9% of 360,000 active | Potency, µM (highest dose often 57.5 µM), for inactives: at the top dose activity change, negative = inhibition, most hits filed as inhibitors;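 note: plate controls were vehicle for no effect and reference inhibitor for full effect; nearly all actives have a fitted effect of over 55% in size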
Target sequence (P08659 whole entry, looked up): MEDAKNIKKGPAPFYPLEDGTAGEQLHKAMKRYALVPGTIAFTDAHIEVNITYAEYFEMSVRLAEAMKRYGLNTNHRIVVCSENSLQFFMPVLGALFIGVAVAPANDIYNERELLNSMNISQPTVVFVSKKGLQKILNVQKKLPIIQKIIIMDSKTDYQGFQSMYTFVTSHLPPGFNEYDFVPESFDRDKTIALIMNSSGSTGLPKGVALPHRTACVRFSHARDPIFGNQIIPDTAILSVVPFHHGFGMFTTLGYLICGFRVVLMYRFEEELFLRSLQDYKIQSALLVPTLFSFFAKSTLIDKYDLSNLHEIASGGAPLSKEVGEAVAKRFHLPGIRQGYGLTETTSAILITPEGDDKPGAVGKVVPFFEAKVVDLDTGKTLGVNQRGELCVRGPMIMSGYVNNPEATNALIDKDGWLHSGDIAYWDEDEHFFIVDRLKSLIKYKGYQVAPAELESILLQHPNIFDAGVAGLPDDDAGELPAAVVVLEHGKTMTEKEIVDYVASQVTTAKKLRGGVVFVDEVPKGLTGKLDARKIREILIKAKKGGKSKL
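Purified P. pyralis luciferase (10nM final) with 10uM D-luciferin and 10uM ATP (Km levels) in 50mM Tris acetate pH 7.5, 10mM Mg acetate, 0.01% Tween-20, 0.05% BSA; qHTS 6-point titration, ~60 µM downward; luminescence read.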
Starred values were filed as active, the others as inactive; ? = inconclusive; . = no result shown; [ ] = another dose, or the depositor's remark. Compounds with a hit are over-represented: about 7.3% of the library has one in this group of screens. Calls come from the whole dose curve; as a rule, active = well fitted curve in the direction sought with a large enough effect; inconclusive = small, poorly fitted or top-dose-only effect, or another doubt; inactive = no such curve, though single readings can be large; an effect the other way counts as inactive or inconclusive. Potency is the fitted concentration of half-maximal effect.

SMILES	NPC1 promoter act	SMN2 splice up	Rab9 promoter act	KinaseGlo FLuc	FLuc modulator
CCc1ccc(-c2cc(C(=O)NCc3ccccn3)c3ccccc3n2)cc1	2%	2%	26%	?	0.85µM*
CCc1cccc(C)c1NC(=O)Cn1c(=O)n(-c2ccc(C)cc2)c(=O)c2c1cnn2C	.	3%	.	.	4%
FC(F)(F)c1ccc(NC(=S)NC2CCCCC2)cc1	8%	16µM*	23%	-1%	?
CCOc1ccc(-c2nnc(SCC(=O)N3CCCC3)o2)cc1	?	.	?	.	21µM*
COc1ccc(-c2cc(C(=O)NCCCN3CCCC3=O)c3ccccc3n2)cc1	-2%	.	-4%	.	12µM*
COc1ccc2c(c1)O[C@H](c1ccc3c(c1)OCO3)[C@@H](OC(=O)NCc1ccco1)C2=O	.	-1%	.	0%	.
CCCCCC(=O)Nc1cccc(C2=NOC3(C2)C[C@@H](C(N)=O)N(C(=O)Cc2ccc([N+](=O)[O-])cc2)C3)c1 (some centres undefined)	-4%	.	-10%	.	-15%
Cc1cc(C)n(-c2nnc3n2N=C(c2c[nH]c4ccccc24)CS3)n1	-13%	16%	-12%	4%	5%
Cc1ccc(C(=O)NCCCc2ccccc2)c(C)c1	1.4µM*	13µM*	3.5µM*	0%	8.5µM*
Cc1ccc(C(=O)Cc2nc3ccccc3[nH]2)cc1	2µM*	.	4.5µM*	.	6µM*
CCC(=O)N1CCc2cc(S(=O)(=O)CCC(=O)N3CCN(c4cc(C)ccc4C)CC3)ccc21	.	-16%	.	.	0%
O=C(Nc1cccc(Cl)c1)c1ccc(OC(=S)N2CCOCC2)cc1	?	-3%	?	-6%	2.7µM*
Cc1c(NC(=O)Nc2ccccc2C(F)(F)F)sc2nc3n(c(=O)c12)CCC(C)CC3 (centres undefined)	.	-7%	.	.	5%
Cc1cnc(NC(=O)COc2ccccc2Cl)s1	0.1µM*	0.79µM*	0.25µM*	-23%	0.27µM*
CC(C)c1ccc(/C=C/C(=O)Nc2ccc(CN3CCOCC3)cc2)cc1	-14%	.	-21%	.	12µM*
CCOC(=O)c1c(C)[nH]c(C2=NNC(=Nc3ccc(OCC)cc3)SC2)c1C	1%	-33%	-7%	-1%	?
COc1ccccc1N1CCN(S(=O)(=O)c2ccc(-c3cc(C(F)(F)F)on3)s2)CC1	.	.	.	.	5%
O=c1oc2ccccc2c2oc3cc(O)c(O)cc3c12	11%	-3%	15%	1%	21µM*
Brc1ccccc1OCCCCn1cnc2ccccc21	-4%	-46%	-1%	1%	11µM*
Cc1ccc(O)c(-c2cc(-c3ccccc3F)[nH]n2)c1	-2%	11µM*	0%	-8%	13µM*
CCOc1ccc(CCNc2ncnc3onc(-c4ccc(F)cc4)c23)cc1OCC	.	.	.	.	1%
Cc1ccc2c(c1)C(N1CCCC1=O)CC(c1ccco1)N2 (centres undefined)	3.2µM*	13µM*	2.2µM*	11µM*	1.2µM*
CCOc1ccc(C(=O)NCC(=O)OCC(=O)Nc2cccc(S(=O)(=O)N3CCCC3)c2)cc1	0%	.	-2%	.	4.3µM*
COc1ccc(/C=C/C(=O)NC(=S)N2CCN(c3ccccn3)CC2)cc1OC	-4%	.	-3%	0%	24µM*
C=CCSc1nc2ccccc2c(=O)n1Cc1ccco1	.	-12%[9.22 µM]	.	-1%[7.66 µM]	.
SMILES	NPC1 promoter act	SMN2 splice up	Rab9 promoter act	KinaseGlo FLuc	FLuc modulator
O=C(CN1C(=O)C2CCCCN2c2ccc(C(=O)N3CCCC3)cc21)NCc1cccc(Cl)c1 (centres undefined)	.	.	.	.	-10%
Cc1cc(C)c(C(CC(=O)c2cccs2)C(C#N)C#N)c(C)c1 (centres undefined)	?	?	3.5µM*	2%	12µM*
C/C=C(\C)c1nnc(NC(=O)c2ccco2)s1	?	13µM*	?	-7%	15µM*
COc1ccc(N=c2sc3ccccc3n2C)cc1	2.5µM*	?	2.2µM*	-3%	6µM*
COc1ccccc1NC(=O)NNC(=O)c1ccc2ccccc2c1	-6%	.	0%	.	-1%
Cc1c(Cl)c(S(N)(=O)=O)cc2c1=NC=NS=2(=O)O	.	-2%[9.22 µM]	.	-2%[7.66 µM]	.
COc1ccc(N/C=C/C(=O)c2ccc3c(c2)OCO3)cc1OC	28%	17%	?	-1%	2.7µM*
Cc1ccc(-c2nc3cnccn3c2Nc2ccc3c(c2)OCO3)cc1	2%	-2%	2%	1%	?
COC(=O)c1ccccc1NC(=O)N1CCc2ccc(NC(=O)c3ccccn3)cc2C1	-1%	.	3%	.	1%
Cc1nc(/N=C\c2ccc(N(C)C)cc2)sc1C	-1%	.	-4%	.	0.3µM*
CCOC(=O)CSc1ncnc2c1nnn2-c1ccc(F)cc1	0%	-15%	3%	0%	15µM*
Cc1ccccc1NC(=O)c1cc2ccccn2n1	3.5µM*	.	1.4µM*	.	3.4µM*
CCc1cc(C(=O)NC(C)c2ccccc2)no1 (centres undefined)	.	-2%	.	.	2%
CCc1nn2c(-c3ccco3)ccnc2c1-c1ccccc1	.	12%	.	.	?
COc1ccccc1CNC(=O)c1ccc(Cn2c(SCc3ccccc3)nc3cccnc32)cc1	.	.	.	.	4.8µM*
CC(C)/C(=N/[N+](C)(C)C)c1ccccc1	.	-11%[9.22 µM]	.	-6%[7.66 µM]	.
CN(CCC#N)c1ccc(/C=C(\C#N)c2ccccn2)cc1	0.5µM*	1µM*	0.5µM*	?	1.5µM*
Cc1ccc(C(=O)CN2C(=O)NC3(CCCCCC3)C2=O)c(C)c1	4µM*	.	?	.	?
Cc1nn(-c2ccccc2)c(N2CCCC2)c1/C=N/NC(=O)c1ccccc1O	-2%	13%	-6%	1%	-16%
O=C(C1CC1)N1CCN(c2nc3c(F)cc(F)cc3s2)CC1	.	.	.	.	-19%
Cc1ccc(CN2CCCn3nc(C(=O)NC(C)C)cc3C2=O)cc1	.	.	.	.	1%
COc1ccc(/C=C(\C#N)c2nc3ccccc3c(=O)[nH]2)cc1OC	.	-7%	.	.	-6%
O=P(O)(CCP(=O)(O)c1ccccc1)c1ccccc1	.	11%[9.22 µM]	.	-2%[7.66 µM]	.
CC(C)CSc1oc(-c2ccco2)nc1S(=O)(=O)c1ccc(Br)cc1	.	-16%	.	.	-2%
O=C(NCc1ccccc1)c1cnc2n(c1=O)CCS2	13%	0%	10%	0%	3%
CC(C)(C)C1CCc2c(sc(NC(=O)c3cccs3)c2C(N)=O)C1 (centres undefined)	?	-21%	4µM*	-6%	0.54µM*
COc1ccc(/C=N/NC(=O)c2ccco2)cc1OCc1ccccc1	0%	.	-4%	.	-12%
Cc1c(-c2nc(N)nc(C3CC3)c2C)nc(N)nc1C1CC1	.	1%[9.22 µM]	.	-1%[7.66 µM]	.
COc1ccc(/C=C2\N=C(c3ccccc3)N(c3ccc(C(=O)O)cc3)C2=O)cc1OC	13%	.	12%	.	5.4µM*
